Out of some 310,000 compounds screened, about 2,200 (0.71%) showed an effect of 50% or more. The effect is printed as a negative number. For the sample, strong results were picked, then their nearest neighbours and some compounds at random.

The target of the assay is human ether-à-go-go-related gene (hERG) potassium channel (human, UniProt Q12809). The experiment in a line: primary screen, population patch clamp on CHO cells stably expressing hERG; higher = less effect of the substance.
Sequence of human ether-à-go-go-related gene (hERG) potassium channel (Q12809 whole entry, looked up): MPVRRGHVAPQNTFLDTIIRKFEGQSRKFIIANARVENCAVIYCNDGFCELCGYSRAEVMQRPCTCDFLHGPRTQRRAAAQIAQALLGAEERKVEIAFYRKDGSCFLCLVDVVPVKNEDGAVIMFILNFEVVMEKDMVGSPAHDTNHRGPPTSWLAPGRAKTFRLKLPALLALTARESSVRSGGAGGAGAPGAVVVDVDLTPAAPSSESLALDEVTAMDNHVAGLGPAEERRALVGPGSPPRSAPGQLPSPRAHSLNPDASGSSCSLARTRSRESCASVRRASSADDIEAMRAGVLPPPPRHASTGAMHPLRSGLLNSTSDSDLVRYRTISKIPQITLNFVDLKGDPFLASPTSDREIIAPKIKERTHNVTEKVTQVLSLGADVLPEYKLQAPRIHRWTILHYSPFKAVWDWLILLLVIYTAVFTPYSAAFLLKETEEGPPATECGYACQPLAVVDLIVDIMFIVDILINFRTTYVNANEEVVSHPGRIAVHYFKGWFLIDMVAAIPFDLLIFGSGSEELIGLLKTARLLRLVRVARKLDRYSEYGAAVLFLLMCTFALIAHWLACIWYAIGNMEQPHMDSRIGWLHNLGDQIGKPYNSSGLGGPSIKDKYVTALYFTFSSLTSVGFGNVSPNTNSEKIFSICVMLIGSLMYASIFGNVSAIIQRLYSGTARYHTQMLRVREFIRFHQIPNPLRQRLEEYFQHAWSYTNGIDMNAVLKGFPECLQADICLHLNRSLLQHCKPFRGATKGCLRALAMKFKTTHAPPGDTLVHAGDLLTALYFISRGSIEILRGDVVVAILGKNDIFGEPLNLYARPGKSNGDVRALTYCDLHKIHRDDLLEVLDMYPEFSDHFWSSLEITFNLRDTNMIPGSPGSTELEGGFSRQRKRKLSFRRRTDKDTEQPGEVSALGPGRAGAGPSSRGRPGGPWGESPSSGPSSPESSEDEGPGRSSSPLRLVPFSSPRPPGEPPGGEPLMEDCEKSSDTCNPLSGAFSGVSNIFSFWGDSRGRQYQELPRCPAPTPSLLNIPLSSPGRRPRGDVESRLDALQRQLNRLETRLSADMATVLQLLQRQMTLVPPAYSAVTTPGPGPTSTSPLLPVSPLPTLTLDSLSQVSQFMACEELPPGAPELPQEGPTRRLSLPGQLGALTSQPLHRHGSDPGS
Turning to `O=S(=O)(Nc1nc2ccccc2nc1Cl)c1ccc2c(c1)OCCO2`, the “hERG current change (%, negative = inhibition) at 1uM” value stood at 8.99%.
`Cc1c(S(=O)(=O)N2CCN(c3cccc(Cl)c3)CC2)c(=O)n(C)c(=O)n1C`: the “hERG current change (%, negative = inhibition) at 1uM” value came out at 5.16%.
To `CCC(CC)C(=O)Nc1ccc(C)c(O)c1` belongs 5.34%.
In the case of `CCCC(c1nnnn1C1CCCCC1)N1CCN(C2CCCC2)CC1.Cl` (centres unmarked) it was -16.6%.
`CC(=O)N1CCN(CC(=O)Nc2ccc([N+](=O)[O-])cc2Br)CC1`: the “hERG current change (%, negative = inhibition) at 1uM” value is -60.4%.
To `Cc1nn(C)cc1CN1CCC(CO)(CCOc2ccccc2)CC1` belongs 8.14%.
To `Cn1c(=O)c(C(=O)CN2CCN(Cc3ccc4c(c3)OCO4)CC2)c(N)n(Cc2ccccc2)c1=O` belongs -40.4%.
To `Cc1ccc(S(=O)(=O)N(C)Cc2ccc(-c3nnc4n3CCC4)cc2)cc1` belongs 0.889%; to `OCCC1CN(CCCc2ccccc2)CCN1Cc1ccc(F)cc1` (centres unmarked), -12.1%.
Take `CCN1CCCC1Cn1cnc2c([nH]c3cc(OC)ccc32)c1=O` (centres unmarked): the “hERG current change (%, negative = inhibition) at 1uM” value was -53.5%.
To `CCOC(=O)COc1c(-c2ccc(OC)cc2)oc2ccccc2c1=O` belongs 9.81%; to `O=C(NC(NC(=S)Nc1ccccc1C(=O)O)C(Cl)(Cl)Cl)c1ccco1` (centres unmarked), 5.62%.
For `CCOCCCNc1nc(C(F)(F)F)nc2c1nnn2Cc1ccccc1Cl`, the “hERG current change (%, negative = inhibition) at 1uM” value is given as 15.9%.
To `CCCOc1ccc(C(O)(CCC)CCN2CCCCC2)cc1` (centres unmarked) belongs -25.4%; to `O=C(CCS(=O)(=O)c1ccc(Br)cc1)N1CCN(c2ccccc2Cl)CC1`, 2.11%.
For the compound `COc1ccc(CCN(C)C2CCCN(S(=O)(=O)N(C)C)C2)cc1OC` (centres unmarked), the “hERG current change (%, negative = inhibition) at 1uM” value is recorded as 8.71%.
To `Cn1c(CCN2CCCCC2)nc2cc([N+](=O)[O-])ccc21` belongs -54.8%; to `CCCc1cc(C(=O)O)c2ccccc2n1`, -0.521%.
In the case of `COc1ccc(N2CCN(C(=O)CN3C(=O)C4CC=CCC4C3=O)CC2)cc1` (centres unmarked) it was 15.7%; in that of `CCN1CCN(C(=O)Cn2ncc3c2-c2ccccc2OC3)CC1`, 0.123%; in that of `Cc1nc2ccccc2nc(C)c1=NOCc1ccc(Cl)cc1Cl`, 0.014%.
In the case of `CCC(Oc1ccc2c(c1)C(=O)CC(C)(C)O2)C(=O)NCCN1CCCCCC1.O=C(O)C(=O)O` (centres unmarked) it was -9.15%; in that of `Cc1cccc(NC(=O)CN2CCN(CC(=O)NCc3ccc(Cl)cc3Cl)CC2)c1C`, 4.8%; in that of `CCNC(=O)NC(=O)COC(=O)CNC(=O)COc1ccccc1`, 14.5%.
For the compound `CCn1c(/C=C/Nc2ccccc2)[n+](CC)c2ccc(Cl)cc21.[I-]`, the “hERG current change (%, negative = inhibition) at 1uM” value is listed as -82.8%.
To `COCCCNC(=O)CCn1c(=O)c2ccccc2n(CC(=O)Nc2cc(Cl)ccc2C)c1=O` belongs 2.79%.

Source of the values: article PMC4336329 (PLoS ONE, 2015).
